# An excerpt weighted towards active compounds, which were near 12% of everything screened.
# Pf growth 96h: P. falciparum growth inhibition at 96 hour, primary screen for plastid delayed-death inhibitors. P. falciparum luciferase reporter growth, 96 h. Potency, µM (titrated, usually from 28.7 µM), for inactives: at the top dose activity change, negative = inhibition, actives largely listed as inhibitors. 320,000 tested, 6.9% active. AID 504834; further: on the % scale 0 is the no-effect control and ±100 the full control effect
#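 Two parasite generations (96 h, 37 C, 5% CO2) of compound exposure in infected erythrocytes (0.05% parasitemia, 2% hematocrit). Luciferase-reporter P. falciparum; decreased luminescence indicates inhibited growth, aimed at apicoplast-acting delayed death.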
# Pf growth 48h: inhibits P. falciparum growth in the first generation, 48 h | Potency, µM (series often up to 28.7 µM), inactives show at the top dose activity change, negative = inhibition, most hits filed as inhibitors | 310,000 tested, 5.9% active | P. falciparum luciferase growth in erythrocytes, 48 h; further: on the % scale 0 is the no-effect control and ±100 the full control effect
#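 Luciferase-expressing parasites in RBCs, 2% Hct / 0.1% parasitemia final; RPMI 1640 + 0.5% Albumax; 37 C, 5% CO2, one generation; luminescence read-out, lower signal = inhibition.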
# AMA1 RON2 block: AMA1-RON2 (P. falciparum) interaction inhibition | AlphaScreen AMA1-biotinylated RON2 peptide binding | Potency, µM (titrated, usually from 58.2 µM), without a hit: top-dose activity change, negative = inhibition, most hits filed as inhibitors | 360,000 tested, 0.2% active | AID 720542;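 further: 0% = vehicle wells and -100% = peptide control; nearly all actives have a fitted effect of over 45% in size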
#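 AMA1 (3D7) with his tag at 25 nM final met compounds first, then biotinylated RON2 peptide at 25 nM; detection used donor plus acceptor beads, 10 µg/mL apiece, read by AlphaScreen after 30 min at room temperature.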
# SARS PLpro yeast: inhibitors of SARS-CoV papain-like protease in yeast; S. cerevisiae expressing SARS-CoV PLpro, growth rescue; Potency, µM (titrated, usually from 32.9 µM), for inactives: at the highest dose activity, positive = growth rescue, most hits filed as activators; 330,000 tested, 0.19% active; calls by dose curve; further: 0% is about no effect; nearly all actives have a fitted effect of over 55% in size
# NS1 function inh: inhibitors of influenza NS1 protein function. 270,000 tested, 0.4% active. AID 2326. Potency, µM (titrated, usually from 46.1 µM), for the others: at the highest dose activity, positive = more growth; calls by dose curve; further: actives are rising curves; nearly all actives have a fitted effect of over 50% in size
#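 Growth recovery, yeast-based: influenza A NS1 expressed in S. cerevisiae causes slow growth, and suppressors are detected by OD600. The parent strain without NS1 is used as positive control.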
# HCV inhibitor: blocks hepatitis C virus; Huh7.5.1 HCVcc-Cre infection, luciferase reporter, 44 h; Potency, µM (titrated, usually from 41.8 µM), for the others: at the highest dose activity change, negative = inhibition, usual class: inhibitors; 340,000 tested, 3.4% active; further: on the % scale 0 is the no-effect control and ±100 the full control effect
#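 After 44 h co-culture of compound, cells and HCVcc-Cre (~0.5 moi), substrate is added for 15 min at room temperature and luciferase measured over 15 sec. Cells were seeded at 1,000/well and pre-cultured 4 h.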
# The depositor's hits bear a star; i = inactive; ? = inconclusive; . = not tested or not shown; [ ] = another dose, or the depositor's remark. Unless noted, the call rests on the fitted dose curve; in most records, active means well fitted curve in the direction sought with a large enough effect; inconclusive means small, poorly fitted or top-dose-only effect, or another doubt; inactive means no such curve, though single readings can be large; an effect the other way counts as inactive or inconclusive. Potency means the concentration at half of the fitted maximal effect.
SMILES,Pf growth 96h,Pf growth 48h,AMA1 RON2 block,SARS PLpro yeast,NS1 function inh,HCV inhibitor
COc1cc(CN2CCC(C(=O)NCC(C)(C)CN(C)C)CC2)ccc1OCc1ccccc1,?,9.28µM*,-21.0%,-0.6%,-12.7%,?
Cc1cc2oc(C(=O)Nc3nonc3C)c(C)c2cc1Cl,8.28µM*,75.0%,9.0%,?,-1.7%,-6.3%
Cc1cc(N2CCOCC2)nc2ccc(NC(=S)NCCC(C)C)cc12,0.0%,-100.3%,11.1%,-6.1%,-3.9%,10µM*
Cn1cc(/C=N\O)nc2c(=O)n(-c3ccccc3)c(=O)nc1-2,?,?,47.2%,0.4%,-0.2%,18.2%
Cc1ccc(N=c2c([N+](=O)[O-])nn(-c3ccc(Cl)cc3)n2O)cc1C,0.828µM*,11.7µM*,-14.5%,-3.2%,-5.0%,10.8%
CC(C)N1CC(COc2ccc(Cl)cc2Cl)OC1=O (centres undefined),19.7%,2.2%,3.1%,-1.8%,0.2%,-29.8%
COc1ccc(CCN2CC(C(=O)N(C)Cc3c(C)n[nH]c3C)CCC2=O)cc1 (centres undefined),?,1.7%,1.1%,1.4%,4.7%,4.5%
CCN(CC)CCOc1ccc(-c2c(C)c3c(ccc4ccccc43)oc2=O)cc1,.,.,14.5%,.,.,.
Cc1ccc(N(CC(O)CN(C)C)S(=O)(=O)c2ccccc2)cc1 (centres undefined),?,7.5%,7.8%,8.5%,10.2%,3.2%
CSCCC(=O)N(C)CC1CCN(CCc2cccc(C(F)(F)F)c2)CC1,4.15µM*,8.2%,-1.0%,0.2%,6.9%,-20.5%
CC(=O)Nc1cc(=O)c2cccnc2[nH]1,.,.,14.1µM*,.,.,9.5%
Cc1ccsc1C(=O)C1CCCN(Cc2cn(C)nc2C)C1 (centres undefined),14.4%,0.5%,1.8%,-0.4%,3.8%,5.6%
CC(C)c1ccc(-c2c(C#N)c(N)nc(SCC(=O)N3CCCCC3)c2C#N)cc1,?,.,2.4%,-4.1%,6.0%,-12.7%
COC(=O)c1cc(C)sc1NC(=O)CCCC(=O)O,9.28µM*,-2.2%,0.8%,-3.3%,-2.4%[9.22 µM],4.5%
Cc1cc(Nc2ccccc2)nn1C(=O)c1ccccc1,9.28µM*,.,11.9%,-29.2%,-190.8%,?
O=S(=O)(NCCc1ccccc1)c1ccc(Br)cc1,13.1µM*,-6.3%,1.8%,-1.6%,-41.0%,13.1%
CC(=O)c1cccc(NC(=O)N2CCCC2C(=O)NCc2ccc3c(c2)OCO3)c1 (centres undefined),13.1µM*,?,-20.3%,-0.3%,4.7%,-6.3%
CCOC(=O)c1c(C)oc(=O)c(CC)c1O,.,.,3.8%,.,.,.
CCn1c(=O)ccc2cc([N+](=O)[O-])ccc21,9.2%,1.9%,-8.9%,0.5%,1.8%,16.5%
CCCCn1c(N)c(N(CC)C(=O)c2ccc(C#N)cc2)c(=O)[nH]c1=O,-0.7%,15.3%,32.4%,-1.3%,-5.0%,6.5%
CC1CN(CCCCSc2ccccc2)CC(C)O1 (centres undefined),4.3%,0.0%,-7.5%,-3.2%,-10.2%,9.1%
CCc1cccc2c(C(=O)CN3C(=O)N(C)C4(CCCCC4)C3=O)c[nH]c12,-22.0%,?,-5.3%,3.5%,.,7.08µM*
c1ccc(NCc2ccccn2)cc1,-0.4%,22.2%,26.2%,0.4%,4.8%,24.6%
Cc1sc2ncnc(N3CCN(S(=O)(=O)c4ccc(Br)cc4)CC3)c2c1C,.,.,-2.3%,.,.,.
CCCNC(=O)c1ccccc1NS(=O)(=O)c1ccc2c(c1)OCCO2,-15.9%,9.28µM*,19.5%,12.8%,-3.0%,2.1%
SMILES,Pf growth 96h,Pf growth 48h,AMA1 RON2 block,SARS PLpro yeast,NS1 function inh,HCV inhibitor
COc1n[nH]c(C(=O)Nc2nc3ccccc3s2)c1[N+](=O)[O-],30.7%,22.7%,113.1%,-2.5%,-51.1%,3.3%
CCCCCCCNC(=O)C1(CC2CC(c3cccc(Br)c3)=NO2)CCN(C(=O)OC(C)(C)C)CC1 (centres undefined),4.65µM*,?,-2.7%,-3.4%,?,-17.1%
Cc1ccccc1NC(=O)Cc1nc(COC(=O)c2cc([N+](=O)[O-])ccc2NCCO)cs1,?,?,-5.9%,-2.4%,.,8.91µM*
Cc1ccccc1Cn1ccc(=NCc2ccccc2)cc1,0.329µM*,0.738µM*,-2.7%,6.5%,-2.3%,25.9%
C[C@@H]1CCCN(CP(=O)(c2ccccc2)c2ccccc2)C1,.,.,.,.,2.8%,.
CCc1ccc(Nc2n[n+](-c3ccccc3)c(/C=C/c3ccccc3)s2)cc1,1.17µM*,?,.,-1.3%,19.5%,.
COc1cc(C2C(C#N)=C(C)NC(C)=C2C#N)cc(OC)c1OC,11.7µM*,9.28µM*,-5.2%,20.4%,4.7%,14.9%
O=C(NCCc1ccccc1)c1ccc(CS(=O)(=O)c2ccc(Br)cc2)o1,4.15µM*,-7.1%,19.7%,-1.2%,-12.6%,28.7%
Cc1cc(N2CCN(C)CC2)nc2ccc(NC(=S)NCCC(C)C)cc12,-25.1%,9.5%[0.00184 µM],-1.7%,-1.9%,-2.7%,?
COc1cc(NC(=O)COc2ccccc2Cl)ccc1NC(=O)c1cccs1,18.6%,12.5%,-2.6%,-3.8%,-6.3%,1.12µM*
COc1ccc(NC(=O)CCCn2nc(C)c3c(C)n(-c4ccccc4)nc3c2=O)cc1,?,-17.9%,-7.4%,2.1%,9.1%,-11.4%
O=C(NCc1ccc2c(c1)OCO2)C1CCN(S(=O)(=O)c2ccc(F)cc2)CC1,?,5.6%,1.7%,2.5%,12.0%,1.6%
O=C(NCCCN1CCCC1)c1ccc(CS(=O)(=O)c2ccc(Br)cc2)o1,?,.,-0.1%,-2.3%,1.0%,-17.1%
C=CC[C@@H]1C=C[C@H](O/N=C/c2ccc(C(=O)N3[C@H](c4ccc(C)cc4)[C@@H](C)CC[C@H]3C(=O)OC)cc2)[C@@H](CO)O1,?,-29.9%,.,-3.1%,-28.6%,-4.8%[8.37 µM]
N/C(=N\OC(=O)c1ccc(F)cc1)c1ccc(Br)cc1,?,-62.3%,1.6%,-5.4%,-50.6%,0.3%
COc1ccc(S(=O)(=O)Nc2ccc(C)cc2)cc1N(C)S(=O)(=O)c1ccc(Cl)cc1,-12.2%,2.94µM*,-4.6%,-17.1%,?,8.91µM*
Cc1cnc(C(=O)Nc2ccc(S(=O)(=O)NCC(C)C)cc2)cn1,9.28µM*,?,0.0%,0.2%,3.8%,-10.7%
C[C@@H](NC(=O)[C@@H]1CCCN1C(=O)[C@@H]1CCCN1C(=O)c1ccc(Cl)cc1)c1ccccc1,.,.,-3.4%,.,.,.
Cc1cc(N2CCCCC2)nc(NCc2ccccc2)n1,2.94µM*,3.29µM*,-12.0%,-5.3%,-119.2%,?
O=C(c1ccc(Cl)cc1)C1CCCN(Cc2ccc(Oc3ncccn3)cc2)C1 (centres undefined),?,-11.8%,0.0%,-0.8%,3.4%,11.2µM*
CN(CC(=O)Nc1cccc(F)c1)C(=O)c1cccc(S(=O)(=O)N2CC3(C)CC2CC(C)(C)C3)c1 (centres undefined),?,?,-5.2%,2.4%,.,-7.7%
